Data reported in PubChem BioAssay AID1445 (SRMLSC, 2008).
“And” between values parts separate entries of the source, which are not always exact repeats. Identical values can stand only once. Among all 220,000 compounds or so, about 910 (0.41%) were called active.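 How the source made its calls: active means primary inhibition above the hit cutoff, then over 50% inhibition at one or more dose response concentrations (cut at about 23% in these data, passing the limit was not always enough); inconclusive means conflicting primary data, or primary hits not chosen for dose response; inactive means low primary inhibition, or under 50% at every dose.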 This excerpt belongs to a sample that is enriched for actives. Results with a measured potency or affinity are listed apart.

Each compound was assayed against Aminopeptidase N (Plasmodium falciparum (isolate 3D7)) (UniProt O96935) (assay: P. falciparum M1AAP inhibitors, biochemical, fluorogenic H-Leu-NHMec substrate, 1536-well (AID 1445;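 further: plate controls were DMSO full reaction for no effect and no enzyme background for full effect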)). Details: recombinant M1AAP, H-Leu-NHMec fluorogenic kinetic assay; at 30 µM, hits give high values unless noted.
Sequence of Aminopeptidase N (Plasmodium falciparum (isolate 3D7)) (O96935 whole entry, looked up): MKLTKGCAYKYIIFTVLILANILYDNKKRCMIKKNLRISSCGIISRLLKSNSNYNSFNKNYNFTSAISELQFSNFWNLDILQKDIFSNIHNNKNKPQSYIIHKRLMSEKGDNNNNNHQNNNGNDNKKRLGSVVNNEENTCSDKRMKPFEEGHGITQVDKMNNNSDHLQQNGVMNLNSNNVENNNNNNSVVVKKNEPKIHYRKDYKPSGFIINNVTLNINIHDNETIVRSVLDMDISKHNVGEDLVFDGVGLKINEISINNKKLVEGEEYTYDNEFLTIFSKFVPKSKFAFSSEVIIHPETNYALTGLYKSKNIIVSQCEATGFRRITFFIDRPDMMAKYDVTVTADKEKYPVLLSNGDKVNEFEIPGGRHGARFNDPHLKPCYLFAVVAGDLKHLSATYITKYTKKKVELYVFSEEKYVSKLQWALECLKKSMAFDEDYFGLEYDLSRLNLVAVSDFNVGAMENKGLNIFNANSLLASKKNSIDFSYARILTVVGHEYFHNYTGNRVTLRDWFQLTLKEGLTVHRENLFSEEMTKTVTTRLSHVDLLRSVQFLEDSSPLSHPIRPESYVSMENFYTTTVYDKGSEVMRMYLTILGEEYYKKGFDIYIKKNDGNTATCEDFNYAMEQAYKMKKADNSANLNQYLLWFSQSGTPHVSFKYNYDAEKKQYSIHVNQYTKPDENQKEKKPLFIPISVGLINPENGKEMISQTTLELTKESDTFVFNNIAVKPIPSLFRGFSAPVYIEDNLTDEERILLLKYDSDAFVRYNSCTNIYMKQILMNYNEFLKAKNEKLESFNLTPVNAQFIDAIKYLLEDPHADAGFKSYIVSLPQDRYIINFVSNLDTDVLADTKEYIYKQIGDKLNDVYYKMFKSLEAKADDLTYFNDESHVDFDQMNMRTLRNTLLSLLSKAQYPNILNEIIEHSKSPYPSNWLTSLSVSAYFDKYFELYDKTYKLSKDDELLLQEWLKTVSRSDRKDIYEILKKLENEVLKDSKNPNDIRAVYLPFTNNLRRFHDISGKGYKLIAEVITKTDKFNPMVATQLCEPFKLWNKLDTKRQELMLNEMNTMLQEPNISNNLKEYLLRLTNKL

SMILES | inhibition
Cc1oc2cc([N+](=O)[O-])c(O)c([N+](=O)[O-])c2c1C(=O)c1ccc(Cl)cc1 | 16.5% (inactive)
CCOP(=O)(OCC)c1nc(-c2ccc(Cl)cc2Cl)oc1N1CCCCC1 | 10.7% (inactive)
O=C(COc1ccccc1)Nc1ccc([N+](=O)[O-])cc1 | 3.2% (inactive)
Cc1cc(C)n2nc(C(=O)NCc3ccco3)cc2n1 | 8.12% (inactive)
CCOc1cc(C2C(C(=O)OC(C)C)=C(C)NC3=C2C(=O)CCC3)cc([N+](=O)[O-])c1O (configuration not stated) | 21.4% (inactive)
CCCn1c(-c2ccc[nH]c2=O)nc2ccccc21 | 4.86% (inactive)
C/C=C/c1ccc(OCCCCOc2ccc(OC)cc2)c(OC)c1 | -1.18% (inactive)
COc1ccc2cc(C(=O)C3CCCN(C(=O)CSc4nnc(C)o4)C3)ccc2c1 (configuration not stated) | 12.3% (inactive)
CCc1cccc(CC)c1NC(=O)COn1nnc2ccc(C(F)(F)F)cc21 | -1.32% (inactive)
O=c1cc(C23CC4CC(CC(C4)C2)C3)[nH][nH]1 | -6.62% (inactive)
O=C(COc1ccccc1[N+](=O)[O-])Nc1ccc(Br)cc1 | -3.79% (inactive)
Cc1oc(C(=O)O)cc1COc1ccc2c3c(c(=O)oc2c1C)CCC3 | 7.51% (inactive)
COc1ccc(C2=NN(c3ccccc3)C(=O)/C2=C\c2ccc(O)c(OC)c2)cc1 | 8.38% (inactive)
Cc1ccc(CSCC(=O)N/N=C/c2sccc2C)cc1 | -0.66% (inactive)
Cc1ccc(NC(=O)CCNS(=O)(=O)c2cc(Br)cnc2N)c(Cl)c1 | 6.45% (inactive)
COc1c(O)cc2oc(-c3ccc(O)cc3)cc(=O)c2c1O | 17.2% (inactive)
COc1ccc(C2c3c(-c4ccccc4)n[nH]c3C(=O)N2c2ccc(C(=O)O)cc2)cc1 (configuration not stated) | 5.67% (inactive)
Cc1ccc(C)c(Oc2coc3cc(OCC(=O)Nc4ccccc4C(C)C)ccc3c2=O)c1 | 2.02% (inactive)
NS(=O)(=O)c1ccc(CCNC(=O)CN2CCCCC2)cc1 | -1.82% (inactive)
Cc1nn(-c2ccc3ccccc3c2)c(=O)c2ccccc12 | 0.56% (inactive)
O=S(=O)(Nc1ncccn1)c1ccc(NS(=O)(=O)c2cc(Cl)ccc2Cl)cc1 | 30.4% (inactive)
COc1ccc(C2=C/C(=C\c3ccc(OC(C)=O)cc3)C(=O)O2)cc1 | -2.13% (inactive)
CC(C)Oc1ccc2c3c(c(=O)oc2c1)CCC3 | 3.02% (inactive)

SMILES | inhibition
CCn1cc(S(=O)(=O)Nc2ccccc2C(F)(F)F)cn1 | -0.46% (inactive)
CC(C)c1ccc(N2C=Nc3ccc(C(C)C)cc3C2)cc1 | 0.82% (inactive)
CC(c1ccccc1)N1C(=O)c2ccccc2C1O (configuration not stated) | 0.46% (inactive)
O=C1NC(=S)N/C1=C/c1cccc([N+](=O)[O-])c1 | 1.79% (inactive)
COC(=O)CSC1=C(C#N)C(c2ccc(C(C)C)cc2)CC(=O)N1 (configuration not stated) | 23.7% (active)
CSc1nc2c(c(=O)[nH]1)C(c1cccs1)C1=C(CCCC1=O)N2 (configuration not stated) | 9.61% (inactive)
O=C(NCc1ccccn1)C1CCN(S(=O)(=O)c2cc(Cl)ccc2Cl)CC1 | 3.1% (inactive)
COc1ccc(-c2nc(CSCC(=O)N3CCN(c4cccc(C)c4)C(C)C3)c(C)o2)cc1OC (configuration not stated) | 23.8% (active)
CCOC(=O)C(NC(=O)CC)(Nc1ccccc1OC)C(F)(F)F (configuration not stated) | -0.34% (inactive)
COCCCN(C(=O)c1cc2c(s1)CCC2)c1c(N)n(Cc2ccccc2)c(=O)[nH]c1=O | -2.38% (inactive)
Cc1ccn2c(NCc3ccc4c(c3)OCO4)c(-c3ccc(O)cc3)nc2c1 | 3.37% (inactive)
Cc1nc(S/C(=C/c2ccc(-c3ccc(Cl)cc3)o2)C(=O)O)n[nH]1 | -6.28% (inactive)
Cc1cccc(OCC(=O)Nc2cc(S(=O)(=O)N3CCCCC3)ccc2N2CCN(C)CC2)c1 | 5.64% (inactive)
Cc1ccc(S(=O)(=O)N2CCCCC2)cc1NC(=O)CSc1nnc(N)s1 | 11.9% (inactive)
CCOc1cc(/C=C2/SC(=O)N(CC(=O)N3CCc4ccccc4C3)C2=O)ccc1OCC(=O)O | 12.8% (inactive)
CCn1c(C(=O)N2CCC(C(=O)NCc3cccs3)CC2)cc2sccc21 | 18.2% (inactive)
CC1CCc2nc3ccc(S(=O)(=O)N4CCC(C(=O)N5CCCCC5)CC4)cc3c(C(=O)O)c2C1 (configuration not stated) | 7.8% (inactive)
COc1ccc(NC(=O)c2ccc(-c3ccccc3Cl)o2)cc1 | 2.03% (inactive)
CCC(C)[C@H](NC(=O)Nc1ccc(C(C)=O)cc1)C(=O)OC (some centres not stated) | -5.32% (inactive)
CCCOc1nc2c(c(=O)n(C)c(=O)n2C)n1C | 2.15% (inactive)
CC(C)n1cc(/C=C2/SC(=O)N(CC(=O)N3CCCC3)C2=O)c2ccccc21 | 7.08% (inactive)
Cc1csc(SCC(=O)Nc2cccc(S(=O)(=O)N3CCOCC3)c2)n1 | 0% (inactive)
O=C1c2cc(S(=O)(=O)NCCO)ccc2-c2ccc(S(=O)(=O)NCCO)cc21 | 2.13% (inactive)

SMILES | inhibition
Cc1cccc(N(Cc2cc3ccccc3[nH]c2=O)C(=O)c2cccs2)c1 | 0.39% (inactive)
O=[N+]([O-])c1ccc(C[n+]2cc(-c3ccccc3)n3c2CCCCC3)cc1 | -1.78% (inactive)
CCOc1ccc(C(=O)NC2CCN(C(=S)NCc3ccco3)CC2)cc1 | 11.3% (inactive)
COc1cccc(/C=C(\CC(=O)O)c2nc3ccccc3s2)c1 | 11.8% (inactive)
COC(=O)c1cc(=O)n(Cc2ccc3c(c2)OCO3)c(=Nc2ccc(F)cc2)s1 | 15.5% (inactive)
O=[N+]([O-])c1cc(S(=O)(=O)N2CCCC2)ccc1NCCCN1CCOCC1 | 4.04% (inactive)
COc1ccc(C2OC(=O)CC2C(=O)NCc2ccc(Cl)cc2)cc1OC (configuration not stated) | -0.93% (inactive)
CC1Nc2ccccc2C(=O)N1NS(=O)(=O)c1ccccc1 (configuration not stated) | 1.49% (inactive)
Cc1nn(-c2cc(N3CCCC3)ccc2[N+](=O)[O-])c(=O)c2ccccc12 | 8.6% (inactive)
Cn1c(=O)c2c(nc(NCc3ccccc3)n2CC(=O)NCc2ccccc2)n(C)c1=O | -6.75% (inactive)
Cc1ccc(S(=O)(=O)c2c(C)nn(-c3ccccc3)c2OC(=O)c2ccco2)cc1 | 6.34% (inactive)
Cc1cc(C)c(C#N)c(SCC(=O)c2cccs2)n1 | 2.39% (inactive)
O=c1[nH]c(SCc2ccccc2Cl)nc2c1CCC2 | -1.92% (inactive)
O=C(O)c1cccc(N2C(=O)c3ccc4c5c(ccc(c35)C2=O)C(=O)N(c2cccc(C(=O)O)c2)C4=O)c1 | 11.6% (inactive)
c1ccc(CSCc2cn3ccccc3n2)cc1 | -5.43% (inactive)
O=C(O)c1ccccc1-c1ccc(/C=C/c2cc(C(F)(F)F)[nH]c(=O)n2)o1 | 15.6% (inactive)
COc1ccc2nc(SCc3ccccc3C)nc(C)c2c1 | 2.23% (inactive)
CCC1CCCCN1C(=O)CCc1nnc(C2CCCCC2)o1 (configuration not stated) | 0.86% (inactive)
CCOc1ccc2ncc(S(=O)(=O)c3ccccc3)c(N3CCN(c4ccc(OC)cc4)CC3)c2c1 | 3.98% (inactive)
COc1ccc(-n2c(=S)[nH]c3cc(C(=O)NCc4ccco4)ccc3c2=O)cc1OC | 7.75% (inactive) and 12.6% (inactive)
O=C(/C(=C/O)N=Nc1ccccc1)c1ccncc1 | 18.4% (inactive)
CCn1c(O)c(N=NC(=O)Cn2ccc(C(F)(F)F)n2)c2ccccc21 | 5.05% (inactive)
CCOC(=O)c1sc2nc3c(SCCC#N)cc(C(=O)c4cc(F)ccc4O)cn3c(=O)c2c1C | 2.71% (inactive)

SMILES | inhibition
C=CCn1c(N)cc(=O)nc1SCC(=O)NC(C)c1ccccc1 (configuration not stated) | -2.4% (inactive)
Cc1cc(Oc2cc(N)cc([N+](=O)[O-])c2)ccc1Cl | 4.69% (inactive)
CCOc1ccc(/C=C2\SC(=S)NC2=O)cc1OC | 17.4% (inactive)
COc1ccc(C(=O)C(/C=N/O)=N/Nc2ccc(F)cc2)cc1 | 4.27% (inactive)
O=C(CSc1ccccc1)Nc1ccc(S(=O)(=O)Nc2ncccn2)cc1 | 3.64% (inactive)
O=C(CNC(=O)c1ccc(F)cc1)N/N=C/c1cc(Br)ccc1OCc1ccccc1 | 0.24% (inactive)
CCOCCCn1c(=S)[nH]c2cc(C(=O)NCCCN(CC)CC)ccc2c1=O | 12.3% (inactive)
Cc1cccc(-c2nc3ccccc3c(=O)n2NC(=O)c2cccnc2Cl)c1 | 8.24% (inactive)
COC(=O)N/N=C(\C)c1ccc(-n2ccnc2)cc1 | -0.5% (inactive)
CCC(C)NC(=O)C1CCN(S(=O)(=O)c2ccc(OC)cc2)CC1 (configuration not stated) | 4.22% (inactive)
CCNc1nc(SC(C)C(=O)Nc2ccccc2)nc(N(C)C)n1 (configuration not stated) | 0.28% (inactive)
CC1(C)CC(=O)C(/C=N/n2cnc3ccccc3c2=O)=C(O)C1 | 11.3% (inactive)
NNC(=O)Cn1nc2n(c1=O)-c1ccccc1SC2 | -0.09% (inactive)
CC(=O)N1CCN(Cc2nc3cc(NC(=O)c4cccc(Br)c4)ccc3n2C)CC1 | 4.84% (inactive)
COC(=O)c1ccc(C)c(NS(=O)(=O)c2ccc3c(c2)OCCO3)c1 | 9.88% (inactive)
Cc1noc(NC(=O)c2ccccc2C(F)(F)F)c1C#N | -0.81% (inactive)
CC(=C\c1ccccc1)/C=C1/SC(=S)N(C(C(=O)O)C(C)C)C1=O (configuration not stated) | 8.4% (inactive)
O=C(O)c1ccc(-c2ccc(/C=C3\NC(=O)N(Cc4ccc(Cl)cc4)C3=O)o2)cc1 | 6.4% (inactive)
Cn1ncc2cc(NC(N)=S)ccc21 | 5.67% (inactive)
O=C(O)CCCC(=O)N1N=C(c2ccccc2)CC1c1cccs1 (configuration not stated) | -2.7% (inactive)
Cn1c(=O)cc(SCC(=O)N2CCCC2)c2ccccc21 | 7.32% (inactive)
O=C(CC(C(=O)O)c1ccccc1)c1cccs1 (configuration not stated) | 3.01% (inactive)
CC(C)NS(=O)(=O)c1ccc(CCC(=O)Nc2ccc3c(c2)OCO3)cc1 | 9.11% (inactive)
